The full list was thinned out, with hits kept by preference.
mHTT CaM bind – disrupts binding of mutant huntingtin to calmodulin; P42858; inhibition, % at 15 µM; AID 1671202; AlphaScreen His-mHTT/GST-CaM binding, luminescence; 3.6% of 190,000 active;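 further: 0% = both proteins with DMSO and 100% = one protein alone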
Pf apPOL block – Pf-apPOL DNA polymerase inhibition. inhibition, % at 10 µM. 0.25% of 210,000 active. Recombinant Pf-apPOL, molecular beacon fluorescence, 1.5 h
* = called active by the depositor; . = no result given; ! = not confirmed by another sample. No stated cut-off is given here; in the data, active means inhibition above about 50%; inactive means the rest.

SMILES | mHTT CaM bind | Pf apPOL block
CC(C)(C)c1ccc(Oc2ccc(NC(=O)c3ccc(C(F)(F)F)cc3)cn2)cc1 | . | -1
O=C1C(Nc2ccccc2)=CC(=NS(=O)(=O)c2cccs2)c2ccccc21 | 92* | 0
Cc1ccc(C(=O)N2CCC(n3nc(-c4ccsc4)ccc3=O)CC2)s1 | 100* | -4
COC(=O)Oc1cc2oc(=O)sc2cc1Cl | 22 | 0
O=C(c1ccccc1-c1ocnc1C(=O)N1CCCCCC1)N1CCCC1 | -2 | -5
CC(C)(C)C(=O)C=C1NC(=O)CS1 | . | 12
CCn1cc2c3c(cccc31)CN(C(=O)COc1ccc(F)cc1)CC2 | 74* | -6
O=C(O)CC1C(=O)NCCN1CC(c1ccccc1)c1ccccc1 (stereo not drawn) | -8 | -5
C=C(C)COc1ccc2c(=O)c(-c3ccc(Cl)cc3)c(C)oc2c1 | -4 | 1
COc1cc(OC)c(OC)cc1/C=C1\NC(=O)N(Cc2ccc(Cl)cc2)C1=O | -1 | -9
N#Cc1cnc2ccc(F)cc2c1N1CCC(C(=O)Nc2cc(F)ccc2F)CC1 | -11 | 2
Cc1c(C(=O)N2CCC(c3nnc(C(C)C)o3)CC2)cnn1-c1ccccc1 | -1 | 0
COC(=O)CNC(=O)N1CCC2(CC1)Nc1cc(F)ccc1-n1cccc12 | 33 | -5
CCC1Oc2ccc(Cl)cc2N(C(C)C(=O)NCCC(C)C)C1=O (stereo not drawn) | -9 | -14
CC1=NN(c2ccccc2)C(=O)/C1=C\c1cn(-c2ccccc2)nc1-c1ccccc1 | -2 | 0
C=C1CCN([C@@H](CC(C)C)C(=O)O)S(=O)(=O)c2ccccc21 | 4 | 2
O=c1c(NCc2ccc(Cl)cc2)nc2ccncc2n1Cc1ccccc1 | 0 | 0
COc1cc(C)c(C)cc1S(=O)(=O)Nc1cccc(-c2ccc(N3CCCC3)nn2)c1 | 77* | -3
COc1ccc2c3c(ccc2c1)-c1[nH]c2ccccc2c1CC3 | 44 | .
Cc1ccnc(Nc2nc(CC(=O)Nc3ccc4c(c3)OCCO4)cs2)c1 | 16 | 0
COC(=O)C(C)Oc1ccc2c(c1C)OC(=Cc1ccco1)C2=O (stereo not drawn) | 38 | -7
N#C/C(=C\c1cn(Cc2ccccc2Cl)c2ccccc12)c1nn(CCO)c(N)c1C#N | 39 | -1
O=C(NCc1nnnn1C1CCCCC1)c1c(F)cccc1Cl | 0 | 0
OCCCn1c(-c2ccc(I)cc2)csc1=Nc1ccccc1 | 70* | -5
CC1(C)C(C=C(Cl)Cl)C1C(=O)Nc1sc2c(c1C#N)CCCC2 (stereo not drawn) | -2 | 92*
SMILES | mHTT CaM bind | Pf apPOL block
Cc1cccn2cc(C(=O)NC3CCN(Cc4ccccc4)CC3)nc12 | 1 | -2
O=C1C(=Cc2c[nH]c3ccccc23)C(=O)c2ccccc21 | 57*! | 0
Cc1cc(Br)c2c3c(c(N)c(=O)[nH]c13)-c1ccccc1C2=O | 29 | -2
Cc1cccc(-n2nc3c(c2NC(=O)CC(C)C)CS(=O)C3)c1C (stereo not drawn) | -5 | -2
CN(C)c1ccc(NC(=O)c2cc3ccccc3o2)cc1 | 60* | -4
COc1ccc(Cl)cc1/C=C/c1ccc2cccc(O)c2n1 | 52* | -7
COc1cc2c(cc1OC)CN(C(=O)C(c1ccccc1)n1cccc1)CC2 (stereo not drawn) | 65* | 6
COc1ccc(Br)cc1/C=C(\C#N)c1nn(CCO)c(N)c1C#N | 47 | -1
Cc1cc(=O)[nH]c(-n2nc(-c3ccccc3)cc2NC(=O)CCSc2ccccc2)n1 | -13 | -10
COc1cccc(NC(=O)CN2CCC(c3nc(-c4cccc(F)c4)no3)CC2)c1 | -4 | -4
CNc1nccc(N2CCC(CC(=O)NCCc3cccnc3)CC2)n1 | 1 | 0
Cc1ccc(-c2noc(C3CCCCN3C(=O)C(C)C)n2)cc1 (stereo not drawn) | -20 | -1
Oc1ccc(/C=C/c2nc(-c3ccccc3O)n(-c3ccccc3)n2)cc1 | 92* | 6
CC(=O)Nc1cc(C(=O)N2CCN(c3cccc(C)c3)CC2)c2ccc(C)nc2c1 | 68* | -402
O=c1[nH]c(CN2CCCC2)nc2sc3c(c12)CCCC3 | 5 | -4
Cc1cc(C)cc(NC(=O)C2OC3OC(C)(C)OC3C3OC(C)(C)OC23)c1 (stereo not drawn) | -3 | 4
COc1ccc(-c2csc(Nc3ccc(Cl)cc3)n2)cc1F | 95* | 5
C=CCn1c(C(=O)NC2CC2)cc2sc(Br)cc21 | -1 | -5
COc1cc(C2=NOC(C(=O)NCC(C)C)C2)cc(OC)c1OC (stereo not drawn) | -9 | -2
CC(C)c1cc(C2CCCN2Cc2cc(Cl)ccc2O)on1 (stereo not drawn) | -30 | 4
Cc1ccnc(N2CCC(C(=O)N3CCN(c4cc(Cl)ccc4C)CC3)CC2)n1 | 88* | -2
O=C(NCc1cc(F)cc(F)c1)C1CCN(c2cncnc2N2CCCCC2)CC1 | 7 | 6
Nc1cccc(-c2nc3ccc(-c4ccc5nc(-c6cccc(N)c6)[nH]c5c4)cc3[nH]2)c1 | 97* | -6
CCOc1ccc(C(=O)N2CCN(c3nc(CN4CCOCC4)cs3)CC2)cc1 | 19 | 8
O=C(Cn1c(=O)oc2cc(Cl)ccc21)NCCCN1CCN(c2ccccc2F)CC1 | 4 | 0
SMILES | mHTT CaM bind | Pf apPOL block
CCCNc1cc(N2CCC(CCC(=O)Nc3ccc4c(c3)OCO4)CC2)ncn1 | 60* | 3
O=C1C(Br)=C(Br)C(=O)C(Br)=C1Br | 81* | 7
O=C(/C=C/c1ccccc1)NC(NCC1CCCO1)C(Cl)(Cl)Cl (stereo not drawn) | 8 | 1
Cc1cc(OCC(=O)NCc2ccccc2)nc(N2CCCCC2)n1 | -7 | -2
Cn1nc(C(=O)NCc2ccc3c(c2)OCO3)c2c1CCN(C(=O)c1cccs1)C2 | 11 | 0
O=C(CCc1cc2ccccc2[nH]c1=O)N1CCSCC1 | 100* | -6
O=[N+]([O-])c1ccc(SCc2ccc(Cl)cc2)c(C(F)(F)F)c1 | . | -4
COc1ccc(NC(=O)N2CCC3(CC2)Nc2ccccc2-n2cccc23)c(OC)c1 | 64* | 6
Cc1nc(C2CC2)nc(N2CCN(S(C)(=O)=O)CC2)c1Cc1ccccc1F | 21 | 5
c1ccc2[nH]c(CCn3c4c(c5ccccc53)CCCC4)nc2c1 | 66* | .
COc1ccc(OC)c(Nc2nc(-c3sc(N)nc3C)cs2)c1 | 81* | -11
CC(=O)N1CCc2cc(N3CC(C(=O)Nc4cccc(Cl)c4)CC3=O)ccc21 (stereo not drawn) | 4 | -3
CC1=NN(c2ccc(Cl)c(Cl)c2)C(=O)/C1=C/c1ccc(C)c([N+](=O)[O-])c1 | 12 | 0
COc1ccc2c(c1)CN(c1ccc(C)c(Cl)c1)CO2 | 77* | -4
CCOC(=O)N1CCN(C(=O)c2ccc3nc(-c4ccco4)c(-c4ccco4)nc3c2)CC1 | -3 | 1
O=C(Cn1c(C(F)(F)F)nc2ccccc21)NCc1ccco1 | 1 | -1
Cc1cc(Sc2cc(C)c(O)c(C(C)(C)C)c2)cc(C(C)(C)C)c1O | 15 | .
COc1ccc(-c2nc3cc(C)ccn3c2NC(=O)C2CCCC2)cc1 | 31 | 7

Screening results (PubChem BioAssay)
